Source: PubChem BioAssay
NPC1 promoter act: activates the NPC1 promoter; Huh7 NPC1 promoter luciferase reporter, 24 h; Potency, µM (highest dose often 9.22 µM), for inactives: at the top dose activation, usual class: activators; 320,000 tested, 2.4% active; further: % of control where 0% means no effect; nearly all actives have a fitted effect of over 60% in size
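In 1536-well qHTS, Huh7 cells harboring an NPC1 promoter–luciferase construct received compound for 24 h; activation was quantified by luminescence following luciferase reagent addition.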
ELG1 DNA repair: ELG1-dependent DNA repair inhibition. 330,000 tested, 2.3% active. Potency, µM (top dose mostly 46.1 µM), for the others: at the top dose activity change, negative = inhibition, usual class: inhibitors. HEK293T ELG1-luciferase reporter, luminescence, 16 h; DNA damage induced by 5-fluorouridine; further: on the % scale 0 is the no-effect control and ±100 the full control effect; nearly all actives have a fitted effect of over 55% in size
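Cells (2,000 per well) received 5-fluorouridine plus test compound or DMSO and were incubated 16 hr at 37 °C, 5% CO2. Luciferase activity was read by luminescence 30 min after ONE-Glo addition; signal suppression marked inhibition of damage-induced ELG1 function.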
FLuc counter: firefly luciferase modulation, counter-screen for miR-21 project; P08659; purified FLuc, Km substrates, luminescence inhibition; Potency, µM (highest dose often 57.5 µM), without a hit: at the highest dose activity change, negative = inhibition, hits mostly inhibitors; 360,000 tested, 6.9% active;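 further: plate controls were vehicle for no effect and reference inhibitor for full effect; nearly all actives have a fitted effect of over 55% in size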
Target sequence (P08659 whole entry, looked up): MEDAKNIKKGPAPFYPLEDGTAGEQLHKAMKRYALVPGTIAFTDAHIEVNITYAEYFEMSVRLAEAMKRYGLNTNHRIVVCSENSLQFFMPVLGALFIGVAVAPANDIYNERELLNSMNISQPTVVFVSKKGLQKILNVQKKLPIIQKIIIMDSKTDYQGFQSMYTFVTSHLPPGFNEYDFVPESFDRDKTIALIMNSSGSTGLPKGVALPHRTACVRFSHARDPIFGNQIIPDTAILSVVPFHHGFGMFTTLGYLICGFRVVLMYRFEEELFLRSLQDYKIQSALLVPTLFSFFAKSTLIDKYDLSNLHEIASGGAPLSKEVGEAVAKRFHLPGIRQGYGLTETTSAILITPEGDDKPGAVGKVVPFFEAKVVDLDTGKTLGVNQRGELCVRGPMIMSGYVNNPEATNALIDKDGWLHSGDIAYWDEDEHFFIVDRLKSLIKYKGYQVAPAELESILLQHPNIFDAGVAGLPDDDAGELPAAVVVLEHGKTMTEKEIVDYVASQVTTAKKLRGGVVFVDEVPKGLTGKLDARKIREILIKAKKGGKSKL
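Biochemical qHTS of compounds, final roughly 60 µM downward over six points, against 10 nM purified firefly luciferase using Km concentrations of substrates (10 uM D-luciferin, 10 uM ATP) in Tris acetate pH 7.5 buffer; luminescence output.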
ELG1 genotoxic: genotoxicity induction in ELG1-luciferase HEK293T cells | HEK293T ELG1-luciferase reporter, luminescence, 16 h | Potency, µM (titrated, usually from 46 µM), for inactives: at the top dose activity change, positive = activation, actives largely listed as activators | 330,000 tested, 1.3% active; further: % of control where 0% means no effect; nearly all actives have a fitted effect of over 60% in size
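After overnight (16 hr) compound treatment at 37 °C, ELG1-luciferase HEK293T cells were lysed with ONE-Glo; luminescence quantified 30 min later at room temperature.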
SMN2 splice enh: enhancers of SMN2 splice variant expression. HEK293 SMN2-luciferase splicing reporter, luminescence, 30-36 h. Potency, µM (top dose mostly 46.1 µM), without a hit: at the top dose activity change, positive = activation, most hits filed as activators. 210,000 tested, 2.8% active. AID 1458; further: % of control where 0% means no effect; nearly all actives have a fitted effect of over 55% in size
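HEK293 cells carry an SMN2 minigene-luciferase reporter in which exon 7 inclusion puts luciferase in frame. Cells were seeded at 2000 cells/well, attached for 10-12 hours, then exposed to compounds for 30-36 hours at 37C before ONE-Glo luminescence.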
Rab9 promoter act: Rab9 promoter activation | Potency, µM (highest dose often 9.22 µM), for inactives: at the highest dose activation, negative = inhibition, hits mostly activators | AID 485297 | 320,000 tested, 2.8% active | Huh7 Rab9 promoter-luciferase reporter, luminescence, 24 h; further: % of control where 0% means no effect; nearly all actives have a fitted effect of over 60% in size
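Stable Rab9-luc Huh7, 1500 cells/well, 2 h settle; cmpd in DMSO, 24 h, 37 °C/5% CO2; luciferase reagent 10 min RT; luminescence.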
Numbers without * were called inactive; ? = inconclusive; nt = not tested or not shown; [ ] = remark or other dose. In the library only some 9.2% were active in any assay of this set; here they are far more common. The call rests on the fitted dose curve; in most records, active means well fitted curve in the direction sought with a large enough effect; inconclusive means small, poorly fitted or top-dose-only effect, or another doubt; inactive means no such curve, though single readings can be large; an effect the other way counts as inactive or inconclusive. Potency means the concentration at half of the fitted maximal effect.

SMILES	NPC1 promoter act	ELG1 DNA repair	FLuc counter	ELG1 genotoxic	SMN2 splice enh	Rab9 promoter act
COc1cc2c(C(=O)N(C)c3cc(Cl)ccc3OC)cn(CC(C)C)c(=O)c2cc1OC	nt	nt	-5%	nt	-19%	nt
CCc1ccc(/C=C/C(=O)c2ccc(S(=O)(=O)N(C)C)cc2)cc1	2%	3%	-10%	1%	-30%	6%
CCCOc1ccccc1C1NC(=O)NC(C)=C1C(=O)OCc1ccccc1 (stereo not given)	-6%	16µM*	-3%	-12%	nt	-3%
CS(=O)(=O)N1CCc2cc(C(=O)NCCc3ccccc3)ccc21	nt	nt	?	nt	13µM*	nt
CCOC(=O)C1CCCN(c2ncnc3c2cnn3-c2ccc(Cl)cc2)C1 (stereo not given)	?	?	12µM*	6%	27%	?
CCOc1ccc(-c2csc(NC(=O)C3CCCO3)n2)cc1 (stereo not given)	18%	12%	15µM*	?	3%	11%
CCCCc1nc2cc(C(=O)NC(C)c3cnn(C)c3)ccc2o1 (stereo not given)	?	?	?	?	nt	4µM*
O=C(Nc1ccc2c(c1)CCCN2C(=O)c1ccccc1)c1ccccc1	26%	?	13µM*	-6%	nt	?
CNC(=S)N1N=C(c2ccc(Br)cc2)CC1c1ccc(Br)cc1 (stereo not given)	-3%	5.8µM*	-1%	-2%	-5%	-3%
O=C(COC(=O)CNC(=O)c1ccc(Cl)cc1Cl)NCC1CCCO1 (stereo not given)	-6%	19%	-2%	0%	nt	-3%
COc1cc(/C=C/C(=O)Nc2ccc(OC)c(S(=O)(=O)N3CCOCC3)c2)ccc1OC(F)F	nt	10µM*	nt	-13%	nt	nt
COc1ccc(-c2nc3scc(CCNS(=O)(=O)c4ccc5c(c4)OCCO5)n3n2)cc1	nt	nt	-18%	nt	nt	nt
Cc1ccccc1OCCSc1nc2ccc(NC(=O)c3cccc(F)c3)cc2s1	nt	nt	2%	nt	nt	nt
CCCC#Cc1ccc2c(c1)COc1c3ccccc3nn1-2	0.89µM*	?	1.5µM*	?	nt	0.56µM*
O=C(O)/C=C/C(=O)c1ccc2c(c1)CCc1ccccc1-2	26%	?	24µM*	-11%	nt	?
COc1ccc(NC(=O)c2oc3ccccc3c2NC(=O)c2cc(=O)c3ccccc3o2)cc1	nt	nt	-3%	nt	6%	nt
CCc1ccc2oc(-c3cccc(N)c3)nc2c1	0.56µM*	?	0.24µM*	?	6.3µM*	1.6µM*
O=C(CN(Cc1ccccc1F)S(=O)(=O)c1ccc(Cl)cc1)NCC1CCCO1 (stereo not given)	-5%	-17%	0%	-5%	nt	2%
CN(c1ccc(C(=O)N2CCN(Cc3ccc4c(c3)OCO4)CC2)cc1)S(=O)(=O)c1ccccc1	-3%	23µM*	2%	-16%	-69%	-17%
O=C(COc1ccccc1N1C(=O)c2ccccc2C1=O)c1ccc(Cl)cc1	13%	?	4%	18µM*	22%	15%
CC(C)OCCCNC(=O)c1cc2c(-c3ccc(Cl)cc3)nn(C)c2s1	nt	nt	-10%	nt	-3%	nt
N/C(=N\OC(=O)Nc1ccc(Cl)cc1)c1ncc(C(F)(F)F)cc1Cl	-2%	?	?	?	-5%	1%
NC(=O)C1CCN(c2nc(-c3ccccc3Br)cs2)CC1	10%	?	?	?	nt	0%
NC(=O)C1CCN(c2nc(-c3ccc4occc(=O)c4c3)cs2)CC1	?	-17%	?	4%	nt	2.5µM*
Cc1cc(C)cc(NC(=O)c2ncn(-c3ccccc3)n2)c1	nt	nt	?	nt	11µM*	nt
SMILES	NPC1 promoter act	ELG1 DNA repair	FLuc counter	ELG1 genotoxic	SMN2 splice enh	Rab9 promoter act
O=C(COc1cccc2c1CCN(Cc1ccc(Br)cc1)C2=O)N1CCOCC1	-4%	7.3µM*	-1%	-6%	-46%	-1%
CCN(CC)CCCNC(=S)N1CCC(c2nc3ccccc3[nH]2)CC1	6%	10%	3%	2%	nt	5%
COc1cc(C(=O)NC(C)c2ccc3ccccc3c2)cc(Cl)c1O (stereo not given)	-1%	4%	-3%	-4%	nt	-3%
Cc1c(Cl)cccc1N1C(N)=C(C#N)C(c2cc(CN3CCOCC3)cs2)C2=C1CCCC2=O (stereo not given)	nt	nt	7%	nt	-17%	nt
Cc1ccc(-n2nnnc2SC(C)C(=O)NCC(=O)Nc2ccc(F)c(F)c2F)c(C)c1 (stereo not given)	0%	18µM*	1%	-6%	-9%	-3%
COc1cccc2cc(C(=O)NCc3ccc(F)cc3)c(=N)oc12	0%	23%	8.5µM*	6%	nt	-2%
CC12CCC(=O)N1C(C(=O)NNC(=O)c1ccc(Br)cc1)CS2 (stereo not given)	0%	7%	6%	-2%	nt	1%
COc1cccc(/C=C/c2ccccn2)c1O	1.3µM*	?	3µM*	7.3µM*	nt	2.8µM*
CCc1ccc(NC(=O)CSc2nc3n[nH]c(C)c3c(=N)n2-c2cccc(OC)c2)cc1	-7%	10µM*	-1%	3%	1%	-6%
CCOc1ccc(NC(=O)c2ccc(NC(=O)c3ccccc3Br)cc2)cc1	-1%	27%	-15%	?	nt	-1%
Cc1nc2ccc(NC(=O)c3cncc(Br)c3)cc2s1	?	23µM*	?	-6%	nt	30%
Cc1ccc(S(=O)(=O)NCC(=O)NNC(=O)c2ccccc2Cl)cc1C	nt	-18%	nt	0%	nt	nt
COc1cccc(CN2CCN(Cc3cc(OC)c(OC)cc3[N+](=O)[O-])CC2)c1	1%	?	5%	1%	-25%	-7%
Cc1nc(-c2ccccc2)nc2[nH]c(-c3ccccc3)cc(=O)c12	-1%	?	0%	22%	5%	14%
Cc1cccc(OC(=O)c2snnc2C)c1C	nt	nt	-8%	nt	nt	nt
CC1(C)CC(=O)c2cc(-c3nc(-c4ccccc4)cs3)c(=O)[nH]c2C1	nt	nt	1%	nt	-2%	nt
CCOC(=O)C(C)(C)Oc1ccc(Cl)cc1	3%[46.1 µM]	10%	-1%	-5%	24%	-1%[46.1 µM]
COc1ccc(C(=O)Nc2cc3c4c(c2)CC(=O)N4CCC3)c(OC)c1	?	?	15µM*	?	nt	?
O=[N+]([O-])c1ccccc1N/N=C\c1ccccc1Cl	?	?	0.67µM*	?	7.9µM*	2.8µM*
Cc1c(NC(=O)c2ccccc2N)cccc1C(=O)O	1.3µM*	?	9.5µM*	?	nt	1.8µM*
